Fh CTSL1 inh = counter-screen for PFM18AAP inhibitors: inhibitors of F. hepatica cathepsin L1; recombinant F. hepatica cathepsin L1, Z-Leu-Arg-MCA fluorescence; 300,000 tested, 0.49% active; inhibition, % at 5.96 µM; AID 1906;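 active means inhibition above the mean of all tested compounds plus 3 SD, set per screening campaign, cut at about 17% in these data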;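 further: 0% = plate median of test compound wells and 100% = 1 µM Z-Phe-Ala-diazomethylketone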
pPAFAH inh = pPAFAH (human) enzyme inhibition. recombinant pPAFAH, FP-rhodamine probe fluorescence polarization. inhibition, % at 3.39 µM. 330,000 tested, 1.5% active;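 active means inhibition above the mean inhibition across the screen plus 3 SD, cut at about 25% in these data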;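 further: inhibitors block binding of the rhodamine activity-based probe so polarization drops; 0% = enzyme with DMSO and 100% = wells lacking pPAFAH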
PAFAH1B2 FP inh = blocks human PAF acetylhydrolase 1b catalytic subunit 2; 340,000 tested, 1.2% active; recombinant PAFAH1B2, FP-rhodamine activity probe, fluorescence polarization; AID 492953; inhibition, % at 3.39 µM;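 active means inhibition above the mean of all tested compounds plus 3 SD, cut at about 24% in these data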;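 further: 0% = enzyme with DMSO and 100% = wells lacking PAFAH1B2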
PAFAH2 FP inh = PAFAH2 (human) inhibition | 340,000 tested, 0.99% active | AID 492956 | recombinant PAFAH2, FP-rhodamine activity probe, fluorescence polarization | inhibition, % at 3.39 µM | Q99487;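 active means inhibition above the mean over all tested compounds plus 3 SD, cut at about 30% in these data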;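 further: inhibitors block probe labeling of enzyme so polarization drops; 0% = enzyme with DMSO and 100% = wells lacking PAFAH2 protein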
PAFAH1B3 FP inh = blocks human PAF acetylhydrolase 1B catalytic subunit 3. Q15102. recombinant PAFAH1B3, FP-rhodamine probe, fluorescence polarization. inhibition, % at 3.39 µM. 340,000 tested, 0.28% active. AID 492972;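 active means inhibition above the screen-wide average of all tested compounds plus 3 SD, cut at about 25% in these data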;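 further: 0% = enzyme with DMSO only and 100% = wells lacking PAFAH1B3 protein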
PP5 inh = blocks human protein phosphatase 5 activity | purified PP5c, OMFP substrate fluorescence | inhibition, % at 6.7 µM | 320,000 tested, 0.18% active | P53041;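 active means inhibition above the campaign's mean inhibition across all tested compounds plus 3 SD, cut at about 9.5% in these data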;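 further: 0% = DMSO only and 100% = 100 µM cantharidin control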
Target sequence (P53041 whole entry, looked up): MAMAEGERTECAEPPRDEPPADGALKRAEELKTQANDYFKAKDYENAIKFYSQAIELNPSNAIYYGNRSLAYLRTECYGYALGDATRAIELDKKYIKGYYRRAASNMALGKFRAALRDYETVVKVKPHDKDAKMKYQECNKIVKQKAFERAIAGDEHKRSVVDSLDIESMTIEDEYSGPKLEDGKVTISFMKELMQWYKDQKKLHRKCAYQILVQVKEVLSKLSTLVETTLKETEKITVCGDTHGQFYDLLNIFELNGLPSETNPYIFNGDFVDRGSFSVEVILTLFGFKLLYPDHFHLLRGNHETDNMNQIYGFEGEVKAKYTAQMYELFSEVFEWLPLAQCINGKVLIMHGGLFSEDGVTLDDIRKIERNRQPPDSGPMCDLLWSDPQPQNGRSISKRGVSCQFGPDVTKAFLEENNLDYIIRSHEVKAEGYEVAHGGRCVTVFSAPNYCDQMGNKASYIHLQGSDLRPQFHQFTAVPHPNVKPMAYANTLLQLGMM
PAFAH2 confirm = confirmation of human PAFAH2 inhibitors; shares compounds with PAFAH2 FP inh; recombinant PAFAH2, FP-rhodamine activity probe, fluorescence polarization; inhibition, % at 3.39 µM; 2,300 tested, 65% active; AID 493030;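 active means mean inhibition over three repeats above a set limit taken from the earlier primary screen, cut at about 30% in these data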;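 further: inhibitor blocks binding of rhodamine activity probe so polarization falls; 0% = enzyme with DMSO and 100% = wells lacking PAFAH2 protein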
Active calls of the source: *; . = no result given. An excerpt weighted towards active compounds, which were near 3% of everything screened.

SMILES	Fh CTSL1 inh	pPAFAH inh	PAFAH1B2 FP inh	PAFAH2 FP inh	PAFAH1B3 FP inh	PP5 inh	PAFAH2 confirm
O=C(Cc1cccc(NC(=O)C2CCCN(C(=O)C3CCCC3)C2)c1)Nc1ccc(C(=O)N2CCCCC2)cc1 (configuration not stated)	.	.	-4	-5	12	.	.
O=C(OCC(=O)N1CCCCC1)c1ccccc1SCC(=O)N1CCCCC1	-6	6	3	3	3	3	.
Cc1ccccc1CSc1ccc(S(=O)(=O)N2CCCC2)cn1	.	11	8	-2	14	.	.
Cc1ccccc1/C=C1\SC(=S)N(/N=C/c2cc([N+](=O)[O-])ccc2O)C1=O	9	8	13	32*	5	2	16
CN(C)S(=O)(=O)c1ccc(Cl)c(NC(=O)COC(=O)/C=C/c2ccc(S(=O)(=O)N3CCOCC3)cc2)c1	-5	-1	-1	31*	5	-4	26
O=C(COC(=O)c1cc2ccccc2cc1O)NC1CCCCC1	.	8	3	48*	5	.	33*
Cc1nn(C2CCS(=O)(=O)C2)c(Cl)c1/C=C/C(=O)OCC(=O)Nc1ccccc1[N+](=O)[O-] (configuration not stated)	-12	5	4	75*	1	-2	74*
O=C(COC(=O)c1ccc(O)cc1O)Nc1ccc(Cl)cn1	-3	21	-4	1	9	1	.
COc1ccccc1CC(=O)Nc1ccccc1O	-2	2	-5	58*	5	-1	60*
CC(=O)Nc1cccc2c1Cc1ccccc1-2	-1	9	2	42*	2	-1	-2
CN(C)c1ccc(NC(=S)NC23CC4CC(CC(C4)C2)C3)cc1	-7	5	1	10	11	1	.
COc1ccc(NC(=O)CN(c2ccc(F)cc2)S(=O)(=O)c2ccccc2)c(OC)c1	-2	5	5	9	9	0	.
COc1cccc(NC(=O)COC(=O)C2CC3CCCC(C2)C3=O)c1 (configuration not stated)	.	-3	9	58*	-2	0	54*
Cc1ccc(NC(=O)COC(=O)/C=C/c2ccc(Br)o2)cc1S(=O)(=O)N(C)C	-17	2	-3	64*	-1	0	59*
C=CC[C@@H](CC(=O)N[C@H](CO)Cc1ccccc1)C(=O)N[C@@H](COC(=O)[C@@H](CC=C)CC(=O)OC(C)(C)C)Cc1ccccc1	.	4	5	2	2	.	.
CC1CCCCN1S(=O)(=O)c1ccc(C(=O)Nc2ccccc2-c2nc3ccccc3[nH]2)cc1 (configuration not stated)	1	-15	4	37*	-36	4	4
N#Cc1c(-c2ccccc2)nc(SCC(=O)Nc2ccccc2)[nH]c1=O	4	-2	7	-2	14	-2	.
CCN1CCC(O)(C(C(=O)O)c2ccccc2)CC1 (configuration not stated)	.	.	-3	-6	2	.	.
O=C(COC(=O)c1ccc(Cl)c(S(=O)(=O)N2CCCCCC2)c1)Nc1ccccc1	-19	17	-10	44*	-21	3	31*
N#Cc1ccc(OCC(=O)N2CCN(c3ccc(C(F)(F)F)cn3)CC2)cc1	.	-9	5	-5	13	5	.
Cc1cc(C(=O)O)ccc1-c1ccc(/C=C2\NC(=O)N(Cc3ccccc3Cl)C2=O)o1	0	5	3	33*	12	2	15
COc1ccccc1/C=C/C(=O)OCC(=O)N1CCc2ccccc21	.	1	2	77*	5	6	71*
CCC(C)(C)C1CCc2[nH]nc(C(=O)NCc3ccccn3)c2C1 (configuration not stated)	1	5	5	14	7	1	.
CSc1ccc(S(=O)(=O)NCc2ccccc2Cl)cc1	0	-1	5	3	6	5	.
Cc1ccc(CSc2nnc(SCC(=O)N/N=C/c3c[nH]c4ccccc34)s2)cc1	.	.	4	30*	2	.	31*
COc1cc(/C=C/C(=O)OCC(=O)N2CCc3ccccc3C2)ccc1O	1	8	0	35*	8	0	36*
CCOc1ncccc1C(=O)OCC(=O)Nc1cc(S(=O)(=O)N(CC)CC)ccc1C	-11	19	-1	65*	4	2	49*
CCOC(=O)[C@@H]1[C@H]2COc3ccccc3[C@@H]2N2C(=O)N(c3ccc(OC)cc3)C(=O)[C@@]12C	-2	6	4	0	10	2	.

Source: PubChem BioAssay
